Assay [1] is described as follows: ATG_GLI_CIS: Attagene CIS-FACTORIAL HepG2 Assay for human Zinc Finger Protein GLI1 (AID 2282945). To be noted: HepG2, Attagene cis-factorial reporter mRNA, GLI element; actives raise or lower the signal. A digest of the protocol: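 HepG2 cells transiently transfected with cis-promoter multiplexed reporter units report endogenous transcription factor activity. After 24 h chemical exposure, reporter mRNA was quantified by RT-PCR, 6-FAM labelling, HpaI digestion and capillary electrophoresis, with bidirectional fitting against DMSO.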

The target of assay [2] is Bile acid receptor (Homo sapiens) (UniProt Q96RI1). Nature of the assay: ATG_IR1_CIS: Attagene CIS-FACTORIAL HepG2 Assay for human Nuclear Receptor Subfamily 1 Group H Member 4 (NR1H4), IR1 submotif (AID 2282946). To be noted: IR1 reporter transcription, actives raise or lower the signal. A digest of the protocol: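 Transient MRTU transfection, HepG2; 24 h dosing; RNA → RT-PCR → 6-FAM primer extension → HpaI digest → capillary electrophoresis fluorescence. Gain/loss of signal fitted relative to DMSO.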
Chain of Bile acid receptor (Homo sapiens) (Q96RI1 whole entry, looked up): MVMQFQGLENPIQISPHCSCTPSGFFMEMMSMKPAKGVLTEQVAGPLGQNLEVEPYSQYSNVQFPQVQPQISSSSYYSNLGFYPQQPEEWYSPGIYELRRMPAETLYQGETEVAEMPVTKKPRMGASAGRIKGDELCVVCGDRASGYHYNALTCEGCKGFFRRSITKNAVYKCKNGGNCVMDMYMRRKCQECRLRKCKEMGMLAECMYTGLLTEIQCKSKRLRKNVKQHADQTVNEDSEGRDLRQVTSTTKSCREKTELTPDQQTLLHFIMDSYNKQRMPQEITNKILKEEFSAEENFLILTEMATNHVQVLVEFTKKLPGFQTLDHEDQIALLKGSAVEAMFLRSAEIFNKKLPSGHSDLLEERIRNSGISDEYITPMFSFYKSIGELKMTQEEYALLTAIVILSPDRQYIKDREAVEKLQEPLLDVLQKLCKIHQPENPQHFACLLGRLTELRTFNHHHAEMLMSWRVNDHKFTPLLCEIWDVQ

The nature of assay [3]: ATG_ISRE_CIS: Attagene CIS-FACTORIAL HepG2 Assay for human Interferon Regulatory Factor 1 (IRF1) binding to an Interferon-Stimulated Response Element (ISRE) (AID 2282948). To be noted: HepG2 ISRE cis-reporter (Attagene), mRNA transcription readout; actives raise or lower the signal. A digest of the protocol:
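Transfected HepG2 (multiple reporter transcription units, cis elements) dosed 24 h. RNA → oligo(dT) RT → PCR → 6-FAM primer extension → HpaI → CE. DMSO = negative control/baseline.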

Assay [4] in a line: ATG_M_32_CIS: Attagene CIS-FACTORIAL HepG2 Assay for M32 Transcription Factor (Internal Marker) (AID 2282949).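 Note: background control marker of the multiplexed CIS panel rather than a real target.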 As to conditions: HepG2 Attagene cis-factorial M32 reporter, mRNA; actives raise or lower the signal. A digest of the protocol:
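Fluorescent capillary electrophoresis peaks of HpaI-digested, FAM-labelled RT-PCR reporter products give the signal. Source: transiently transfected human liver HepG2 cells, 24 h after chemical dosing; bidirectional fitting against DMSO.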

The nature of assay [5]: ATG_M_06_CIS: Attagene CIS-FACTORIAL HepG2 Assay for M06 Transcription Factor (Internal Marker) (AID 2282950). To be noted: HepG2 Attagene CIS-FACTORIAL M06 internal marker reporter; actives raise or lower the signal. The essentials: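 Measured 24 h post-dosing in transiently transfected HepG2 cells, this internal-marker endpoint reports reporter mRNA via RT-PCR with fluorescent primer extension and capillary electrophoresis. DMSO served as negative control and baseline for bidirectional fitting.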

Assay [6] concerns the target Hypoxia-inducible factor 1-alpha (Homo sapiens) (UniProt Q16665). Nature of the assay: ATG_HIF1a_CIS: Attagene CIS-FACTORIAL HepG2 Assay for human Hypoxia Inducible Factor 1 (HIF1A) (AID 2282951). As to conditions: HepG2 Attagene cis-factorial HIF1a reporter transcription; actives raise or lower the signal. The essentials: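 Endogenous-TF cis reporter readout, human HepG2 cells, 24 h incubation; mRNA detected via RT-PCR and capillary electrophoresis fluorescence; DMSO-normalised bidirectional fitting.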

The target in assay [7] is Hepatocyte nuclear factor 6 (Homo sapiens) (UniProt Q9UBC0). As to the kind of experiment: ATG_HNF6_CIS: Attagene CIS-FACTORIAL HepG2 Assay for human Hepatocyte Nuclear Factor 6 (HNF6) (AID 2282952). As to conditions: HepG2 Attagene cis-factorial HNF6 reporter transcription; actives raise or lower the signal. The essentials:
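Cells are HepG2 carrying transiently transfected cis-promoter reporter units. Treatment lasts 24 h, after which reporter transcripts are reverse-transcribed, amplified, FAM-labelled and sized by capillary electrophoresis. DMSO serves as baseline.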

Assay [8] concerns the target Heat shock factor protein 1 (Homo sapiens) (UniProt Q00613). As to the kind of experiment: ATG_HSE_CIS: Attagene CIS-FACTORIAL HepG2 Assay for human Heat Shock Transcription Factor 1 (HSE) (AID 2282953). As to conditions: HepG2 HSE cis-reporter, Attagene RNA transcription; actives raise or lower the signal. The essentials: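 Reporter mRNA induction in HepG2 is measured 24 h after dosing, using transiently transfected multiplexed cis-regulated reporter units. Signal comes from capillary electrophoresis of labelled RT-PCR products, with DMSO as negative control.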

A short description of assay [9]: ATG_MRE_CIS: Attagene CIS-FACTORIAL HepG2 Assay for human Metal Responsive Element (MRE) (AID 2282954). To be noted: HepG2 MRE cis-reporter transcription, Attagene multiplex; actives raise or lower the signal. The essentials: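 Step one: transfect HepG2 with cis-regulated reporter units. Step two: dose 24 h. Step three: isolate RNA, RT-PCR, 6-FAM label, HpaI digest, capillary electrophoresis. Fit bidirectionally to DMSO.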

Assay [10] in a line: ATG_GRE_CIS: Attagene CIS-FACTORIAL HepG2 Assay for human Glucocorticoid Response Elements (GRE) (AID 2282947). To be noted: HepG2 GRE cis-reporter, Attagene multiplex mRNA; actives raise or lower the signal. The essentials:
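Following 24 h chemical exposure of transiently transfected HepG2 cells, total RNA was reverse-transcribed and reporter cDNA amplified, fluorescently labelled and sized by capillary electrophoresis. Signal gain or loss was fitted relative to DMSO vehicle.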

The source made the active and inactive calls. Rule for the calls: active = hit-call score of the fitted dose curve at least 0.9, where 1 is the maximum; inactive = score below 0.9.

The values below come from PubChem BioAssay (EPA / NIEHS).

A word on the AC50: it is the midpoint of the concentration-response curve, whichever way the signal moves.

Chain of Heat shock factor protein 1 (Homo sapiens) (Q00613 whole entry, looked up): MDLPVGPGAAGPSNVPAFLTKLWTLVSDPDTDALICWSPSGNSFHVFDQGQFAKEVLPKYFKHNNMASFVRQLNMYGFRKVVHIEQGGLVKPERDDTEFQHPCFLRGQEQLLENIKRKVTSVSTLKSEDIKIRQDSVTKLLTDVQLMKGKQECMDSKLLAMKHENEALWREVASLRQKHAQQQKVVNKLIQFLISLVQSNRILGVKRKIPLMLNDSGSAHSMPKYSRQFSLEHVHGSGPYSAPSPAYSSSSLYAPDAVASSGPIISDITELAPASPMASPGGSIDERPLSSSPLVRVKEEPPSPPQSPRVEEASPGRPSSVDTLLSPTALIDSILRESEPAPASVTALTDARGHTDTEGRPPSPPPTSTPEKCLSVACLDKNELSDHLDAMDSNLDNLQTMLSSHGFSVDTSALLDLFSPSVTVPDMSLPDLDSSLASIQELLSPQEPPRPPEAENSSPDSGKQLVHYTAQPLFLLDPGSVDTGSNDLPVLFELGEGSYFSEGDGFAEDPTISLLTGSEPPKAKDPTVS
Chain of Hypoxia-inducible factor 1-alpha (Homo sapiens) (Q16665 whole entry, looked up): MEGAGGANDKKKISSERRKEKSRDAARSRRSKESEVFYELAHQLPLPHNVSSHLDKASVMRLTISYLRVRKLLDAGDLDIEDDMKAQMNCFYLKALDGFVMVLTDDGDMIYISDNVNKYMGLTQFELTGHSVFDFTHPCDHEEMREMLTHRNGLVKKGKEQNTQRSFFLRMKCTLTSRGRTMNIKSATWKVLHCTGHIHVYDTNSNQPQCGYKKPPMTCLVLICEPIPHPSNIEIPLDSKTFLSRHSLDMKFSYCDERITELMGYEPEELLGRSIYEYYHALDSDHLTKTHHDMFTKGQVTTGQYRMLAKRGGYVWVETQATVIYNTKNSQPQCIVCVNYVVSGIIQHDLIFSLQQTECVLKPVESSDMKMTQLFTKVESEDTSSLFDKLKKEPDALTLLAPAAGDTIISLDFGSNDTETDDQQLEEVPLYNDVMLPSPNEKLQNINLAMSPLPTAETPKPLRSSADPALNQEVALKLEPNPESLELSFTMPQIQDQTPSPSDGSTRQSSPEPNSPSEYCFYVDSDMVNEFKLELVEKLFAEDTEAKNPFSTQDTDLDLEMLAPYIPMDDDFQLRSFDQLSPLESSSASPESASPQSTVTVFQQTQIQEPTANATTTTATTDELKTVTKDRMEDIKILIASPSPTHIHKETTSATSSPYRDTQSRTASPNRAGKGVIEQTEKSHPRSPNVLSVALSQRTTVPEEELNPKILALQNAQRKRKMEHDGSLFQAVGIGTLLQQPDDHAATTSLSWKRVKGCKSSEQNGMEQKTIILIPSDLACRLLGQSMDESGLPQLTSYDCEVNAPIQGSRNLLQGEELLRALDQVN
Chain of Hepatocyte nuclear factor 6 (Homo sapiens) (Q9UBC0 whole entry, looked up): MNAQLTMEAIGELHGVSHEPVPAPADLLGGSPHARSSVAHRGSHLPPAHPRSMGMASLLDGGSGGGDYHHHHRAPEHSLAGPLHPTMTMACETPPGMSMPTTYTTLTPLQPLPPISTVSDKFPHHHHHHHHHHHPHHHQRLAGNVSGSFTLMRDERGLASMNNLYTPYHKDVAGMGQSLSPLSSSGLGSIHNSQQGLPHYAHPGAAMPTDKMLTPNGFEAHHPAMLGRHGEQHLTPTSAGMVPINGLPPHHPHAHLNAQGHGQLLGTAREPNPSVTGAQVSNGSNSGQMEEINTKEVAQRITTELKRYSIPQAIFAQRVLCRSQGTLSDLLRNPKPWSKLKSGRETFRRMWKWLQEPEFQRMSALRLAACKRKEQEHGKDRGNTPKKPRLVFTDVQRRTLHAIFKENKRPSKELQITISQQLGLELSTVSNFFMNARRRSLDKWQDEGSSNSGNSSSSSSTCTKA

For the molecule `CCC(C)n1c(=O)[nH]c(C)c(Br)c1=O` (configuration not stated), the result in [1], in assay [2], in assay [3], in [4], in assay [5] and in assay [6] was inactive. Moreover, the result in [7], in assay [8] and in assay [9] was inactive.

As for `CCN(CC)C(=O)C(C)Oc1cccc2ccccc12` (configuration not stated), the molecule was classed as inactive in assay [1], in [2], in assay [3], in [4], in assay [5] and in [7]. For the same molecule, the molecule was classed as inactive in assay [8]. Moreover, the values for the AC50 in [6] and in [9] were 23.6 µM (active) and 7.47 µM (active), respectively.

With `CC(C)=CC1C(C(=O)OCc2coc(Cc3ccccc3)c2)C1(C)C` (configuration not stated), the result in [1], in [2], in assay [10], in assay [3], in assay [4] and in assay [6] was inactive. The call in assay [7] and in [8] was inactive. In addition, in [9], the half-maximal activity concentration (AC50) is 50 µM (active).

As for `Cc1cnc(C2=NC(C)(C(C)C)C(=O)N2)c(C(=O)O)c1` (configuration not stated), the call in assay [1], in [10], in assay [3], in [4], in [5] and in assay [6] was inactive. The molecule was classed as inactive in assay [7], in assay [8] and in assay [9].

Take `OC(c1ccc(Cl)cc1)(c1ccc(Cl)cc1)C(Cl)(Cl)Cl`: the result in assay [1], in assay [2], in [10], in assay [3], in [4] and in [5] was inactive. Moreover, the molecule was called inactive in assay [6], in assay [7], in assay [8] and in assay [9].

As to `CNC(=O)Oc1cccc2ccccc12`, the call in [1], in [2], in [3], in assay [4], in assay [5] and in [6] was inactive. Moreover, the molecule was called inactive in [7] and in assay [8]. The AC50 in assay [9] is 50 µM (active).

On to `C=CCOC(=O)C(C)(C)OC(=O)c1cc(-n2c(=O)cc(C(F)(F)F)n(C)c2=O)ccc1Cl`, for which the molecule was called inactive in assay [1], in assay [10], in assay [3], in [4], in assay [5] and in [6]. In addition, the result in [7], in [8] and in assay [9] was inactive.

With `Cc1nc(N(C)C)nc(OC(=O)N(C)C)c1C`, the molecule was called inactive in [1], in assay [2], in assay [10], in [3], in [4] and in assay [5]. Also, the molecule was classed as inactive in [6], in assay [7], in [8] and in [9].

Regarding `CC1(C)C(C(=O)OC(C#N)c2cccc(Oc3ccccc3)c2)C1(C)C` (configuration not stated), the call in assay [1], in assay [2], in [3], in [4], in assay [5] and in [6] was inactive. Besides, the molecule was called inactive in assay [7] and in assay [8]. The concentration at half-maximal activity (AC50) in [9] was 10.8 µM (active).

As for `COCc1cnc(C2=NC(C)(C(C)C)C(=O)N2)c(C(=O)O)c1` (configuration not stated), the result in assay [1], in assay [2], in assay [10], in [3], in [4] and in assay [6] was inactive. Besides, the result in assay [7], in [8] and in assay [9] was inactive.

As to `CCOc1nc(F)cc2nc(S(=O)(=O)Nc3c(Cl)cccc3Cl)nn12`, the molecule was classed as inactive in assay [1], in assay [2], in [10], in [3], in assay [4] and in assay [6]. Besides, the molecule was classed as inactive in assay [7], in assay [8] and in assay [9].

In the case of `CN=C=S`, the molecule was called inactive in assay [1], in assay [2], in assay [3], in assay [4], in assay [5] and in assay [6]. Further, the result in assay [7] and in [8] was inactive. The AC50 in assay [9] is 26.1 µM (active).

In the case of `CCNC(=O)NC(=O)C(C#N)=NOC`, the result in [1], in [2], in assay [10], in [3], in assay [4] and in [5] was inactive. For the same molecule, the result in assay [6], in assay [7], in assay [8] and in [9] was inactive.

For `COC(=O)NC(=S)Nc1ccccc1NC(=S)NC(=O)OC`, the call in assay [1], in assay [2], in [10], in assay [3], in [4] and in assay [6] was inactive. The call in assay [7], in assay [8] and in assay [9] was inactive.

As for `CCCC(=NOCC)C1=C(O)CC(CC(C)SCC)CC1=O` (configuration not stated), the result in assay [1], in assay [10], in [3], in assay [4], in [5] and in assay [6] was inactive. The outcome in assay [7], in assay [8] and in [9] was inactive.

For `COc1cc(OC)nc(NC(=O)NS(=O)(=O)c2ncccc2OCC(F)(F)F)n1`, the result in [1], in assay [2], in assay [10], in assay [3], in assay [4] and in [6] was inactive. Further, the molecule was called inactive in assay [7], in assay [8] and in assay [9].
